Screens (PubChem)
KCNH2 3.1 block = qHTS for Inhibitors of KCHN2 3.1: Mutant qHTS; 340,000 compounds, 0.95% hits; U2OS KCNH2 3.1, thallium flux FluxOr; stronger effect = lower value; activity change, % (tested at about 1.8 µM); Potassium voltage-gated channel subfamily H member 2, brain isoform KCNH2 3.1 (human);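 active = maximum activity change below -70%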;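 note: thallium influx rate constant from kinetic fluorescence after stimulation buffer; % is set by controls: 0 for no effect and ±100 for the full control effect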
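FluxOr-based Tl+ influx in U2OS cells transduced with KCNH2 3.1 virus; rate constants normalized to DMSO controls.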
TRPML1 agonist = qHTS for Agonists of the Human Mucolipin Transient Receptor Potential 1 (TRPML1); TRPML1-expressing cells, Ca2+ dye fluorescence, FDSS; activation, % (test concentration not listed); 410,000 compounds, 0.12% hits; in the data active = activation above about 50%; note: 0% is about no effect
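In this qHTS format, compounds were pin-transferred onto Ca8-dye-loaded TRPML1-DL cells induced with Tet overnight, and intracellular Ca2+ fluorescence was recorded kinetically for 110 s after a 10 s baseline. A subsequent 4uM final 54-4 (EC80) addition followed by a second 110 s read served as the antagonist phase.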
TRHR PAM = qHTS for Small Molecule Agonists and Allosteric Enhancers of Human TRH Receptor: Primary Screen for Enhancers. Thyrotropin-releasing hormone receptor (Homo sapiens), P34981. enhancement, % at 2 µM. 360,000 compounds, 0.66% hits. TRHR cells, fluo-8 calcium fluorescence, EC20 TRH enhancement. AID 493056, 2011; in the data active = enhancement above about 30%; note: 0% is about no effect
Target sequence (P34981 whole entry, looked up): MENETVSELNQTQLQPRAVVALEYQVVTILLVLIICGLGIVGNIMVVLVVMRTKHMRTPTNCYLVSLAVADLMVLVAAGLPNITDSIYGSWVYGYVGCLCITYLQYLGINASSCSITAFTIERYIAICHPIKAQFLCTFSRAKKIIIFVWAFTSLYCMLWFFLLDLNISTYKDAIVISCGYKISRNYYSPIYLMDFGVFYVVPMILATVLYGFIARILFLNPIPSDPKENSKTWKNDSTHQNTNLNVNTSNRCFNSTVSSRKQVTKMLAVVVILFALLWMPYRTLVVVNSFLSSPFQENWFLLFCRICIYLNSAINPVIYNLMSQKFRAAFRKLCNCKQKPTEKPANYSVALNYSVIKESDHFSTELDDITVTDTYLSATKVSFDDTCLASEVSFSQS
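TRHR-expressing cells loaded with fluo-8 calcium dye were read kinetically (ex 480/em 530) during compound addition, then stimulated with an EC20 of TRH (10 nM final). Enhancement of the Gq-mediated intracellular calcium response was scored.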
TRHR agonist = qHTS for Small Molecule Agonists and Allosteric Enhancers of Human TRH Receptor: Primary Screen for Agonists. Thyrotropin-releasing hormone receptor (Homo sapiens), P34981. TRHR cells, calcium flux fluo-8, FDSS agonist mode. activation, % at 2 µM. 360,000 compounds, 0.18% hits; in the data active = activation above about 30%; note: 0% is about no effect
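TRHR-expressing cells loaded with fluo-8 calcium dye; 23 nL library compound pin-transferred, kinetic FDSS fluorescence (Ex 480/Em 530) recorded about 180 s for agonist-induced calcium release, before a 10 nM TRH EC20 addition for potentiator mode.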
KCNH2 WT inh = qHTS for Inhibitors of KCHN2 3.1: Wildtype qHTS. Voltage-gated inwardly rectifying potassium channel KCNH2 (Homo sapiens), Q12809. U2OS, BacMam KCNH2, thallium flux FluxOr; stronger effect = lower value. activity change, % at 1.84 µM. 340,000 compounds, 0.37% hits;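 active = maximum activity change below -70%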; note: % is set by controls: 0 for no effect and ±100 for the full control effect
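U2OS cells were transduced with wild-type KCNH2 virus (2.03 x 10^8 / mL) for 4 h at room temperature, then cultured overnight at 37 C. Thallium flux was read with FluxOr dye. Rate constants were normalized to DMSO controls.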
TRPML1 inh = qHTS for Inhibitors of the Human Mucolipin Transient Receptor Potential 1 (TRPML1); Mucolipin-1 (Homo sapiens), Q9GZU1; 390,000 compounds, 0.02% hits; activity change, negative = inhibition, % (concentration not given with the values); TRPML1-inducible cells, Ca2+ dye fluorescence, FDSS; stronger effect = lower value; inhibition of EC80 agonist-evoked calcium signal; in the data active = activity change below about -50%;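 note: stimulus is agonist 54-4 at its EC80 concentration; % is set by controls: 0 for no effect and ±100 for the full control effect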
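Tet-induced TRPML1-DL cells loaded with Ca8 no-wash calcium dye were read kinetically on FDSS. Compound addition was followed by EC80 agonist 54-4 (4 uM final); inhibition was read over 110 s.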
Starred values were filed as active, the others as inactive. Shown are actives, neighbours in structure and some others; about 1.7% of the full set was active somewhere.

Results for c1ccc2c(c1)ncn2CCCOc1ccc2c(c1)CCC2 ?
KCNH2 3.1 block: -7; TRPML1 agonist: -1; TRHR PAM: 5; TRHR agonist: -1; KCNH2 WT inh: 4; TRPML1 inh: -9

Results for COC(=O)c1cc(S(=O)(=O)NCC2CCN(Cc3ccc(C)cc3)CC2)c[nH]1 ?
KCNH2 3.1 block: -76*; TRPML1 agonist: 0; TRHR PAM: 5; TRHR agonist: 0; KCNH2 WT inh: -26; TRPML1 inh: -1

What do the screens show for `COc1cccc(CC2(CO)CCCN(Cc3[nH]c4ccc(C)cc4c3C)C2)c1` (centres undefined)?
KCNH2 3.1 block: -99*; TRHR PAM: 7; TRHR agonist: 0; KCNH2 WT inh: -89*

Results for Cc1ccc(-n2nc(C)c3c(C)c(CCC(=O)NCc4ccccc4)c(C)nc32)cc1 ?
KCNH2 3.1 block: -107*; TRPML1 agonist: 0; TRHR PAM: 0; TRHR agonist: 0; KCNH2 WT inh: -4; TRPML1 inh: -15

What do the screens show for `Cc1ccc(C(=O)N/C(=C\c2ccc(-c3ccccc3[N+](=O)[O-])o2)C(=O)NCCCN(C)C)cc1`?
KCNH2 3.1 block: -28; TRPML1 agonist: 0; TRHR PAM: 3; TRHR agonist: 4; KCNH2 WT inh: -9; TRPML1 inh: 9

What do the screens show for `Cc1ccc(S(=O)(=O)N(CC(=O)N2CCOCC2)c2ccccc2F)cc1`?
KCNH2 3.1 block: -3; TRPML1 agonist: -1; TRHR PAM: -10; TRHR agonist: 0; KCNH2 WT inh: -6; TRPML1 inh: 20

How did COc1ccc(C2C=C3CN(C(=O)OC(C)(C)C)S(=O)(=O)C3CC2OC(=O)c2cccc(C)c2)cc1 (centres undefined) do in these assays?
TRPML1 agonist: 1; TRPML1 inh: -6

Results for S=c1nc(-c2ccc(Br)cc2)[nH]c2ccccc12 ?
KCNH2 3.1 block: 31; TRHR PAM: 0; TRHR agonist: 2; KCNH2 WT inh: -141*

How did O=C(NCCCc1ccccc1)c1cccc([N+](=O)[O-])c1 do in these assays?
KCNH2 3.1 block: 4; TRPML1 agonist: -1; TRHR PAM: -3; TRHR agonist: 0; KCNH2 WT inh: -1; TRPML1 inh: -10

What do the screens show for `COc1ccc(Cl)cc1S(=O)(=O)NCCCn1ccnc1`?
KCNH2 3.1 block: -4; TRPML1 agonist: 1; TRHR PAM: 22; TRHR agonist: 1; KCNH2 WT inh: -3; TRPML1 inh: 24

Results for CC(=O)c1ccc(NC(=O)C2CC(c3ccc(F)cc3)=NO2)cc1 (centres undefined) ?
KCNH2 3.1 block: -97*; TRPML1 agonist: 1; TRHR PAM: 0; TRHR agonist: 1; KCNH2 WT inh: -5; TRPML1 inh: -2

What do the screens show for `Cc1ccc(C(=O)/C=C/c2cn(CC(O)CN3CCOCC3)c3ccccc23)cc1` (centres undefined)?
KCNH2 3.1 block: 3; TRPML1 agonist: 5; TRHR PAM: -1; TRHR agonist: 10; KCNH2 WT inh: -4; TRPML1 inh: 6

Results for C=CC[C@]12CCc3ccccc3C1N(c1ccc(C(=O)OCC)cc1)C2=O (some centres undefined) ?
KCNH2 3.1 block: -10; TRPML1 agonist: -1; TRHR PAM: -10; TRHR agonist: 0; KCNH2 WT inh: 1; TRPML1 inh: -1

How did COc1nnc(-c2ccc(N3CCCCC3)c(NC(=O)c3ccc(Cl)cc3)c2)c2ccccc12 do in these assays?
TRPML1 agonist: 2; TRHR PAM: 39*; TRHR agonist: -1; TRPML1 inh: 2

How did Cc1cccc(C)c1NC(=O)CN(C)C(=O)C1=COCCO1 do in these assays?
KCNH2 3.1 block: 5; TRPML1 agonist: 0; TRHR PAM: -4; TRHR agonist: 0; KCNH2 WT inh: 2; TRPML1 inh: 4
